Results reported in PubChem BioAssay (EPA / NIEHS).
Calls of active or inactive are those of the source. How the source made its calls: active means hit-call score of the fitted dose curve at least 0.9, where 1 is the maximum; inactive means score below 0.9.

The molecules below were run against Transcriptional activator Myb (Homo sapiens) (UniProt P10242) (assay: ATG_Myb_CIS: Attagene CIS-FACTORIAL HepG2 Assay for human Myeloblastosis (Myb) Proto-Oncogene Transcription Factor (AID 2282986)). Settings: HepG2 Attagene CIS-FACTORIAL Myb reporter transcription; actives raise or lower the signal.
Chain of Transcriptional activator Myb (Homo sapiens) (P10242 whole entry, looked up): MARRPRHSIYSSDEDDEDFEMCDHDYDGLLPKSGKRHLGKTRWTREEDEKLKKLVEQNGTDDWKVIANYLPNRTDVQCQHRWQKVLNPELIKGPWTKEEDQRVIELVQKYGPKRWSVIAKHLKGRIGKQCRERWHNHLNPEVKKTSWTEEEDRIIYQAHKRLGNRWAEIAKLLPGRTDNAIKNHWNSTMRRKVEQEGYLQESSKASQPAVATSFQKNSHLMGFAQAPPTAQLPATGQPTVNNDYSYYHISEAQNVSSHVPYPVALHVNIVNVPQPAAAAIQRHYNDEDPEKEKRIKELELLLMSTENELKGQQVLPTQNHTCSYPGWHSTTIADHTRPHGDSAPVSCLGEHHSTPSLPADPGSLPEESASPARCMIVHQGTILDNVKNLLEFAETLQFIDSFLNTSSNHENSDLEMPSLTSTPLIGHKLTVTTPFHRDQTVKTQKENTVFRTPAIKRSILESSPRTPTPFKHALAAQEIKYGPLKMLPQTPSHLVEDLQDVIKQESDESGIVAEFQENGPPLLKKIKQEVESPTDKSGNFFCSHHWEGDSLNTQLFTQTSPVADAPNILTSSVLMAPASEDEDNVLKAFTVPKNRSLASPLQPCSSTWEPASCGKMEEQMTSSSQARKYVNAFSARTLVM
Method: ATG_CIS is a cell-based, multiplexed-readout assay that uses HepG2, a human liver cell line, with measurements taken at 24 hours after chemical dosing in a 24-well plate.ATG_Myb_CIS is one of 52 assay component(s) measured or calculated from the ATG_CIS assay. It is designed to make measurements of mRNA induction, a form of inducible reporter, as detected with fluorescence intensity signals by Reverse transcription polymerase chain reaction (RT-PCR) and Capillary electrophoresis technology.Data from the assay component ATG_Myb_CIS was analyzed into 1 assay endpoint. This assay endpoint, ATG_Myb_CIS, was analyzed with bidirectional fitting relative to DMSO as the negative control and baseline of activity. Using a type of inducible reporter, measures of mRNA for gain or loss-of-signal activity can be used to understand the reporter gene at the transcription factor-level as they relate to the gene MYB. Furthermore, this assay endpoint can be referred to as a primary readout, because this assay has produced multiple assay endpoints where this one serves a reporter gene function. To generalize the intended target to other relatable targets, this assay endpoint is annotated to the dna binding intended target family, where the subfamily is MYB proteins.
Human liver HepG2 cells are transiently transfected with multiple reporter transcription units (MRTUs) in 6-well plates using FuGene 6 reagent (Roche; 3 ml FuGene/1 mg DNA). The MRTU constructs are regulated by a cis-regulating element (promoter). […] A major difference between the CIS and TRANS system is that in CIS activities of endogenous TFs are measured, whereas the TRANS assay evaluates changes in activities of exogenous, chimeric NR-Gal4 proteins. […] At the end of 24 hour incubation, total RNA was isolated using TriZol reagent (Invitrogen). The isolated RNA is then reverse-transcribed using oligo(dT) primer and Mo-MLV reverse transcriptase (Invitrogen) with DNAse I (Ambion) treatment for 30 min. The one-tenth of the produced cDNA was amplified by PCR using Taq DNA polymerase (Invitrogen) and two reporter sequence-specific primers. The PCR products were fluorescently labeled by primer extension with 6-arboxyfluorescein (6-FAM) 5'-labeled reporter sequence-specific primer (2 min at 95 C, 20 s at 68 C and 10 min at 72 C) and these products were digested with 5U of HpaI (New England Biolabs) for 2h at 37 C. The fragments were purified using Qiaquick PCR columns (Qiagen), analyzed on an ABI 3130xL genetic analyzer (Applied Biosystems) with peak positions identified by using a set of X-rhodamine (ROX)-labeled MapMarker1000 molecular weight standards (BioVentures). The raw capillary electrophoresis data was processed using Attagraph software (Attagene).

outcome, inactive:
CC(C)(C)c1cc(CCC(=O)NN)cc(C(C)(C)C)c1O
c1ccc2c(c1)c1cccc3ccc4cccc2c4c31
O=C(Oc1ccccc1)c1ccc(O)cc1
O=C1OC2(c3cc(Br)c(O)c(Br)c3Oc3c2cc(Br)c(O)c3Br)c2c(Cl)c(Cl)c(Cl)c(Cl)c21
C=CC(=O)OCCOCCOCC
Nc1cc([N+](=O)[O-])ccc1Cl
O=S(=O)(O)c1ccc(O)c2ncccc12
CCOC(=O)c1ccccc1OC
CC(=O)Nc1ccc(CC(=O)O)cc1
O=[N+]([O-])c1cc(C(F)(F)F)ccc1Cl
O=C(O)CCCCCCCC(=O)O
NNc1nc(-c2ccc(N)cc2)cs1
CC1=CCC2C(C1)C2(C)C (stereo not given)
CCCCCCOC(=O)CC
CCC(O)CO (stereo not given)
CC1CC(OC(=O)c2ccccc2O)CC(C)(C)C1 (stereo not given)
Cc1ccc2ccccc2n1
N#Cc1ccc(CC(=NNC(=O)Nc2ccc(OC(F)(F)F)cc2)c2cccc(C(F)(F)F)c2)cc1
CCCCOCCOCCSC#N
O=C(O)c1cccc(C(F)(F)F)c1
CCCCCCCCCCCCCCCCCC(=O)OCC(CC)CCCC (stereo not given)
NC(=O)c1ccccc1Cl
O=C1O[C@@H]2[C@@H](O)[C@H](O)O[C@@H]2[C@H]1O
CCCC(C)C=O (stereo not given)
CCc1c(C)cc(N)c(CC)c1N
O=C(O)COCCN1CCN(C(c2ccccc2)c2ccc(Cl)cc2)CC1 (stereo not given)
Cc1ccc(Nc2ccc(O)c3c2C(=O)c2ccccc2C3=O)cc1
OC[C@H]1O[C@H](O[C@]2(CCl)O[C@H](CCl)[C@@H](O)[C@@H]2O)[C@H](O)[C@@H](O)[C@H]1Cl
Nc1nc2ccc([N+](=O)[O-])cc2s1
CNCCO
Cc1cccc(C)c1C
COc1ccnc(CS(=O)c2nc3cc(OC(F)F)ccc3[nH]2)c1OC (stereo not given)
C=C(C)C(=O)OCc1ccccc1
C=C(C)[C@@H]1CC[C@@H](C)C[C@@H]1O
O=[N+]([O-])c1ccc(Nc2ccc(Nc3ccccc3)c(S(=O)(=O)O)c2)c([N+](=O)[O-])c1
OCCOCCOCCOCCO
COc1ccc(Cl)cc1C
CC(=O)c1c(C)cc(C(C)(C)C)cc1C
CC1(C)C(=O)N(Br)C(=O)N1Cl

AC50, active:
C#C[C@]1(O)CC[C@H]2[C@@H]3CCC4=Cc5oncc5C[C@]4(C)[C@H]3CC[C@@]21C 52.5 µM
